KB-V1 cytotox – KB-V1 MDR subline cytotoxicity; AID 1347076; hit rate 3.4% among 400,000; Potency, µM (highest dose often 46.1 µM), actives largely listed as cytotoxic; KB-V1 MDR cells viability, CellTiter-Glo, 72 h; note: nearly all actives have a fitted effect of over 60% in size
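KB-V1 cells (P-gp-expressing MDR subline of KB-3-1) in phenol-red-free DMEM with 10% FBS were exposed to library compounds over a concentration series for 72 h at 37 degrees C. Viability read by CellTiter-Glo luminescence; concentration-effect curves fitted after normalization.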
HT1080 IDH1KD tx – toxicity to HT-1080 IDH1 knockdown cells (counter line) | HT-1080 IDH1 knockdown viability, ATP luminescence, 48 h | Potency, µM (titrated, usually from 46.1 µM), actives largely listed as cytotoxic | hit rate 2% among 360,000 | AID 686971
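Viability of IDH1-knockdown HT-1080 fibrosarcoma cells was assessed by CellTiter-Glo after 48 h at 37 °C with titrated compound; concentration-effect curves were classified by fit quality and response size.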
ATXN2 expr inh – ATXN2 expression inhibition; Potency, µM (series often up to 57 µM), hits mostly inhibitors; HEK-293 ATXN2-luciferase reporter, luminescence, 24 h; AID 1745845; hit rate 0.72% among 360,000; note: nearly all actives have a fitted effect of over 55% in size
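ATXN2-luciferase reporter cells (luciferase flanked by upstream and downstream ATXN2 gene portions) were treated 24 h at 37 °C with compounds at up to 57 uM. SteadyGlo luminescence gave expression; GF-AFC fluorescence gave viability.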
HT1080NT lethal – kills 2HG-producing HT-1080-NT fibrosarcoma cells | HT-1080-NT fibrosarcoma viability, CellTiter-Glo ATP luminescence, 48 h | Potency, µM (top dose mostly 46.1 µM), hits mostly cytotoxic | hit rate 1.6% among 360,000;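 note: NT is the 2HG producing partner of a matched IDH1 knockdown line; nearly all actives have a fitted effect of over 55% in size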
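Fibrosarcoma NT cells, 750 per well in 5% FBS RPMI, were exposed to compound for 48 hours. Viability: CellTiter-Glo luminescence.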
S2 tox – reduces viability in counter-screen for ATXN expression inhibitors; hit rate 0.49% among 400,000; AID 651635; Potency, µM (top dose mostly 56.7 µM), most hits filed as cytotoxic; S2 cells (HEK-293 line with an ATXN2-luciferase reporter) viability, CellTiter-Fluor protease fluorescence, 24 h; note: nearly all actives have a fitted effect of over 40% in size
KB-3-1 tox – KB-3-1 parental cell cytotoxicity; Potency, µM (top dose mostly 46.1 µM), hits mostly cytotoxic; KB-3-1 viability, CellTiter-Glo ATP luminescence, 72 h; AID 1347075; hit rate 1.4% among 400,000; note: nearly all actives have a fitted effect of over 60% in size
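KB-3-1 parental drug-naive adenocarcinoma cells in DMEM/10% FBS, incubated 72 h at 37 C with pin-transferred compounds across a concentration series. Viability by CellTiter-Glo luminescence; concentration-response curves fitted after normalization.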
Hits are given with their value; ! = not confirmed by another sample. Rows were chosen to be rich in hits. Some 6.2% of all compounds tested hit in one or more screens of this group. Calls come from the whole dose curve; as a rule, active = well fitted curve in the direction sought with a large enough effect; inconclusive = small, poorly fitted or top-dose-only effect, or another doubt; inactive = no such curve, though single readings can be large; an effect the other way counts as inactive or inconclusive.

COc1ccc(NC(=O)CCn2cnnn2)cc1 was read as KB-V1 cytotox inactive, ATXN2 expr inh inactive, S2 tox inactive and KB-3-1 tox inactive.
Screening CCc1nnc(NC(=O)c2ccc(S(=O)(=O)N(C)c3ccccc3)cc2)o1 returned KB-V1 cytotox inactive, HT1080 IDH1KD tx inconclusive, ATXN2 expr inh inconclusive, HT1080NT lethal inactive, S2 tox inactive and KB-3-1 tox inconclusive.
For Cc1ccc(/C=C2/SC(=O)N(CC(=O)N3CCOCC3)C2=O)s1 the results were KB-V1 cytotox 21µM, HT1080 IDH1KD tx inactive, ATXN2 expr inh inactive, HT1080NT lethal inactive, S2 tox inconclusive and KB-3-1 tox inactive.
`Cc1ccccc1CSc1nc(-c2cccc(F)c2)nc2c1Cc1c(CO)cnc(C)c1O2` gave KB-V1 cytotox inconclusive, ATXN2 expr inh inactive, S2 tox inactive and KB-3-1 tox inactive.
`CCN1C(=O)CC(CC(=O)N2CCC(c3nc4ccc(F)cc4[nH]3)CC2)(c2ccccc2C)C1=O` (centres undefined) gave S2 tox inactive.
Screening CCOC(=O)N1CCN(S(=O)(=O)N2CCCC(C(=O)NCc3cc(Br)ccc3OC)C2)CC1 (centres undefined) returned KB-V1 cytotox inactive, HT1080 IDH1KD tx inactive, HT1080NT lethal inactive, S2 tox inactive and KB-3-1 tox inactive.
Cc1ccc(N2C(=O)C3C4C=CC(CNC(=S)Nc5ccc(Cl)cc5)(O4)C3C2=O)cc1 (centres undefined) was read as KB-V1 cytotox 8.2µM, HT1080 IDH1KD tx inactive, ATXN2 expr inh inactive, HT1080NT lethal inactive, S2 tox inactive and KB-3-1 tox inconclusive.
Screening CC(C)CC(=O)NC(=S)Nc1ccc(S(=O)(=O)N2CCCC2)cc1 returned KB-V1 cytotox inconclusive, HT1080 IDH1KD tx inactive, ATXN2 expr inh inactive, HT1080NT lethal inactive, S2 tox inactive and KB-3-1 tox inactive.
For C/C(=N\NC(=O)c1ccc(Cl)c(S(=O)(=O)Nc2ccccc2Cl)c1)c1ccncc1 the results were KB-V1 cytotox 23µM, HT1080 IDH1KD tx inactive, ATXN2 expr inh inactive, HT1080NT lethal inactive, S2 tox inactive and KB-3-1 tox inactive.
`O=C1C(Nc2ccc(O)cc2)=C/C(=N/S(=O)(=O)c2cccs2)c2ccccc21` gave KB-V1 cytotox 13µM, HT1080 IDH1KD tx 1.5µM, ATXN2 expr inh 4µM, HT1080NT lethal 2.3µM, S2 tox 8.9µM and KB-3-1 tox 3.3µM.
`CCC(=NC(C)c1ccccc1)c1c(O)n(C)c(=O)n(C)c1=O` (centres undefined) gave KB-V1 cytotox 2.6µM, HT1080 IDH1KD tx inactive, ATXN2 expr inh inactive, HT1080NT lethal inactive, S2 tox inactive and KB-3-1 tox inconclusive.
COc1ccc(C2c3cc4c(cc3OC(N3CCOCC3)C2C)OCO4)c(OC)c1 (centres undefined) was read as KB-V1 cytotox inconclusive, HT1080 IDH1KD tx inconclusive, ATXN2 expr inh inactive, HT1080NT lethal inconclusive, S2 tox inconclusive and KB-3-1 tox 4.6µM.
For CC1OC(CC(=O)O)CC2=C1C(=O)c1c(O)cccc1C2=O (centres undefined) the results were KB-V1 cytotox 2.9µM, HT1080 IDH1KD tx 0.26µM, ATXN2 expr inh 1.2µM, HT1080NT lethal 1.3µM, S2 tox 0.95µM and KB-3-1 tox 3.7µM.
Screening O=C(CC(O)(c1ccccc1)c1ccccc1)Nc1ccccn1 returned KB-V1 cytotox 15µM, HT1080 IDH1KD tx inactive, ATXN2 expr inh inactive, HT1080NT lethal inactive, S2 tox inconclusive and KB-3-1 tox inactive.
`Cn1nnnc1SCC1=C(C(=O)O)N2C(=O)[C@@H](NC(=O)[C@H](OC=O)c3ccccc3)[C@H]2SC1` gave S2 tox inactive.
For Cc1ccc(C)c(NC(=O)CN2C(=O)CCc3cc(S(=O)(=O)N4CCCCC4)ccc32)c1 the results were KB-V1 cytotox inactive, ATXN2 expr inh inactive, S2 tox inactive and KB-3-1 tox inactive.
For CCOC(=O)c1c(C)c(C(=O)NCc2ccc(OC)cc2)c(C)n1CC the results were KB-V1 cytotox inactive, ATXN2 expr inh inactive, S2 tox inactive and KB-3-1 tox inactive.
For O=C(O)CSCC(=O)Nc1ccc(Cl)cc1C(F)(F)F the results were KB-V1 cytotox inactive, HT1080 IDH1KD tx inactive, ATXN2 expr inh inactive, HT1080NT lethal inactive, S2 tox inactive and KB-3-1 tox inactive.
Screening CCCCCCNc1ccc(/C=C/c2ccnc3ccccc23)cc1 returned KB-V1 cytotox inconclusive and KB-3-1 tox inactive.
COc1cccc(CCc2nnc(CCC(=O)N(C)C3CC(C)(C)NC(C)(C)C3)o2)c1 was read as KB-V1 cytotox inactive, HT1080 IDH1KD tx inactive, ATXN2 expr inh inactive, HT1080NT lethal inactive, S2 tox inactive and KB-3-1 tox inactive.
Screening Cc1cc2nc(-c3ccc(F)cc3)c(CC(C)(C)C)n2c(C)c1Br returned KB-V1 cytotox inactive, HT1080 IDH1KD tx inconclusive, ATXN2 expr inh inactive, HT1080NT lethal inconclusive, S2 tox inconclusive and KB-3-1 tox inactive.
Screening CCOc1cccc(OCCCn2c(-c3ccc(Br)cc3)nc3ccccc3c2=O)c1 returned KB-V1 cytotox inconclusive, ATXN2 expr inh inactive, S2 tox inactive and KB-3-1 tox inactive.
Cc1cccc(Cn2c(Sc3nc(C)cs3)nc3c2c(=O)[nH]c(=O)n3C)c1 was read as KB-V1 cytotox 4.11µM, HT1080 IDH1KD tx inactive, ATXN2 expr inh inactive, HT1080NT lethal inactive, S2 tox inconclusive and KB-3-1 tox inactive.
For Cc1cccc(Cn2cc(C(=O)c3ccccc3)c(=O)c3cc4c(cc32)OCO4)c1 the results were KB-V1 cytotox inactive, ATXN2 expr inh inactive, S2 tox inconclusive and KB-3-1 tox inactive.
c1ccc(-c2ccc(C3=Nn4c(nnc4-c4cc(-c5ccccc5)n[nH]4)SC3)cc2)cc1 was read as KB-V1 cytotox 16µM, HT1080 IDH1KD tx 18µM, ATXN2 expr inh inactive, HT1080NT lethal inconclusive, S2 tox inactive and KB-3-1 tox inconclusive.
`COCc1cc(=O)[nH]c(/N=C(\N)Nc2ccc(Oc3ccccc3)cc2)n1` gave KB-V1 cytotox 18µM, HT1080 IDH1KD tx inactive, ATXN2 expr inh inactive, HT1080NT lethal inactive, S2 tox inconclusive and KB-3-1 tox inactive.
CCOC(=O)C1=C[C@]2(CC)CCCN3CCc4c(n1c1ccccc41)[C@@H]32 was read as KB-V1 cytotox inconclusive, HT1080 IDH1KD tx inactive, ATXN2 expr inh 31µM!, HT1080NT lethal inactive, S2 tox inconclusive and KB-3-1 tox inactive.
`CCC(c1nnnn1-c1ccc2c(c1)OCCO2)N1CCN(Cc2c(F)cccc2Cl)CC1` (centres undefined) gave KB-V1 cytotox inconclusive, HT1080 IDH1KD tx inactive, ATXN2 expr inh inactive, HT1080NT lethal inactive, S2 tox inactive and KB-3-1 tox inconclusive.
Screening O=C(COc1ccc(F)cc1)Nc1ccc2nc(SCC(=O)N3CCc4ccccc43)sc2c1 returned KB-V1 cytotox inactive, ATXN2 expr inh inactive, S2 tox inactive and KB-3-1 tox inactive.

Screening data from PubChem BioAssay.
